From PubChem BioAssay AID602340 (Broad Institute, 2012)
Out of some 330,000 compounds screened, about 2,600 (0.79%) were called active.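 How the source made its calls: active means mean ATP rescue above about 67%, or every replicate alone reaching that limit (limit read from the data, passing the limit was not always enough); inconclusive means no clear call, values can overlap the other calls; inactive means mean under the limit and some replicate under it.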 Shown is part of a subset that was picked to be rich in actives.

assay: suppressors of statin myotoxicity in C2C12 myotubes, primary screen, cell-based, single point, plate reader (AID 602340); details: C2C12 myotubes + simvastatin, ATP luminescence, 48 h; at 7.49 µM; active compounds read high;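 further: myotubes were challenged with 10 µM simvastatin during compound exposure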

Structure (SMILES) | rescue of ATP level
COc1cccc(C(c2nnnn2-c2ccc3c(c2)OCCO3)N2CCC3(CC2)C(=O)NCN3c2ccccc2)c1OC (stereo not given) | -28% (inactive)
COc1ccc(C(=O)C2CN(C)CC2C(=O)c2ccc(OC)cc2)cc1 (stereo not given) | 152% (active)
Cc1ccc(C2CN(C)CC2C(=O)c2ccc(F)cc2)cc1 (stereo not given) | -5.74% (inactive)
Cc1cc(OCc2cc(C(=O)O)oc2C)c2c3c(c(=O)oc2c1)CCCC3 | 23.5% (inactive)
O=C(O)[C@H]1[C@H](CO)[C@H]2Cn3c(ccc(-c4ccccc4)c3=O)[C@@H]1N2S(=O)(=O)c1ccccc1F | 21.2% (inactive)
COc1ccc(C(=O)CC2C(=O)N(C)C(=O)N(C)C2=O)cc1 | -12% (inactive)
CCn1cc(CN2CCCC(C(=O)c3cccc(C(F)(F)F)c3)C2)cn1 (stereo not given) | -1.69% (inactive)
COc1cccc(-c2ccc3n(c2=O)C[C@H]2[C@H](CO)[C@@H](C(=O)O)[C@@H]3N2C(=O)c2cnccn2)c1 | 13.9% (inactive)
COc1ccccc1CN1CCN(C(=O)Cc2ccccc2)CC1 | -9.85% (inactive)
CCN1CCN(C(=O)Cc2coc3cc(C)cc(C)c23)CC1 | 104% (active)
